Data from the supplement of paper PMC10849652.
Of roughly 7,900 targets only a part is listed; those with a hit were picked by preference. About 0.6% of all pairs of compound and target were hits. A number with no mark means an inactive call.

Experiments:
Test in all cases: log2 fold change, soluble protein after heating vs DMSO (PISA); higher = thermal stabilisation; K562 cells, 10 uM, 30 min; active = over 0.2 and 3.5 SD of the protein, either way, in both replicates (recomputed)
[1] = compound: C#Cc1cccc(Nc2ncnc3cc(OCCOC)c(OCCOC)cc23)c1 [erlotinib]
In short: (§1)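 K562 cells at 2×10^6 cells/mL were treated with 10 μM compound for 30 min. Aliquots were heated for 3 min across 48°C-58°C, pooled, and extracted in PBS with 0.5% NP-40 at 4°C; soluble protein was the supernatant after 21,000xg for 90 min. Soluble protein was quantified by TMTpro 16plex LC-MS/MS with channel sums equalised, and reported as log2 fold change in thermal stability against DMSO controls, with values from duplicates.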

[2] = compound: C/C(=N\NC(=O)C1=CC(=CC=C1)S(=O)(=O)N2CCOCC2)/C3=C(C=CC(=C3)Cl)O
In short: as §1

[3] = compound: C1=CC(=C(C=C1Cl)C2=NC3=NC=CN=C3C(=N2)NC4=CC=NC=C4)F
In short: as §1

[4] = compound: C1=CC(=CC=C1C2=NC3=C(N2)C=C(C=C3)C(=O)N)OC4=CC=C(C=C4)Cl
In short: as §1

[5] = compound: C1=CC2=C(C=CC(=C2)/C=C\3/C(=O)NC(=NCC4=CC=CS4)S3)N=C1
In short: as §1

[6] = compound: C1=CC2=NC=CN=C2C=C1/C=C/3\C(=O)NC(=O)S3
In short: as §1

[7] = compound: C1=CC=C(C=C1)C2=NC(=C(N2)C3=CC=NC=C3)C4=CC(=C(C=C4)Cl)O
In short: as §1

[8] = compound: C1=CC=C2C(=C1)C3=NNC4=CC=CC(=C43)C2=O
In short: as §1

[9] = compound: C1CCN(C1)C(=O)NC2=CC=CC(=C2)NC3=NC=C(C(=N3)NCCC4=CN=CN4)Br
In short: as §1

[10] = compound: C1CN(CCC1(CC2=CC=C(C=C2)Cl)N)C3=NC=NC4=C3C=CN4
In short: as §1

Chain of UniProt Q8N5Y8 (Q8N5Y8 whole entry, looked up): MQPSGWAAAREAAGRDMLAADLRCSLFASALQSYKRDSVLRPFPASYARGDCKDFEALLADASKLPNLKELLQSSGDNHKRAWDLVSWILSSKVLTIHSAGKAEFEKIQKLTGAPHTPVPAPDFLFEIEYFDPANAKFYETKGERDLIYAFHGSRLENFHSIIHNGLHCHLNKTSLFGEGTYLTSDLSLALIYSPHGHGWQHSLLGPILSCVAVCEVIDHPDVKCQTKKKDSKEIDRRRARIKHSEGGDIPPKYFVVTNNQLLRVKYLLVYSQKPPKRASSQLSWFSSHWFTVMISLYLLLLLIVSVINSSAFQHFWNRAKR
Chain of UniProt P31321 (P31321 whole entry, looked up): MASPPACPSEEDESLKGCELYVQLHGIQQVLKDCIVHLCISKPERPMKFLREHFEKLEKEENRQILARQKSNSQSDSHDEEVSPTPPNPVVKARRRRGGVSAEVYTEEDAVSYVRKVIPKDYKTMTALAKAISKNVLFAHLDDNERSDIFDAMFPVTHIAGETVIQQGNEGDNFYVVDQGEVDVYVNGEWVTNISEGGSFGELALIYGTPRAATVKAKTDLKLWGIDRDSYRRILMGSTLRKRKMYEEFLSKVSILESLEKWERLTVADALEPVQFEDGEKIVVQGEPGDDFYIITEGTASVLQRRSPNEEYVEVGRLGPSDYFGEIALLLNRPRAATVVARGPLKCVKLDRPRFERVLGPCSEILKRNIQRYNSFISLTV
Chain of UniProt O43924 (O43924 whole entry, looked up): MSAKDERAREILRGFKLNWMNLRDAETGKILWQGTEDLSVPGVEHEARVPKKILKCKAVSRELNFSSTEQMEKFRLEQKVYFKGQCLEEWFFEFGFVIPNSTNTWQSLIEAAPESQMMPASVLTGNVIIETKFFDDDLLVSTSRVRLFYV
Chain of UniProt Q86TP1 (Q86TP1 whole entry, looked up): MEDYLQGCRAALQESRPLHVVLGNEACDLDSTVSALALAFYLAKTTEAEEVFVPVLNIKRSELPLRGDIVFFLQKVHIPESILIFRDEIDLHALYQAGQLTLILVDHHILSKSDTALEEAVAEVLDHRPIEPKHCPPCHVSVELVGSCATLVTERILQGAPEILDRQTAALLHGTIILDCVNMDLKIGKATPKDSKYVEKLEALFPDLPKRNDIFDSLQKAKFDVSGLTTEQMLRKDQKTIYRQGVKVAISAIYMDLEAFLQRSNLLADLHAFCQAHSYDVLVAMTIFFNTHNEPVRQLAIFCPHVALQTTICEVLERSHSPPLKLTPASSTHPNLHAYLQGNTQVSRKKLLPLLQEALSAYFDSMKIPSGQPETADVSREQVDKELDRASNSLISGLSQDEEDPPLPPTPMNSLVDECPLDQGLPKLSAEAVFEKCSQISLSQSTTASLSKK
Chain of UniProt Q15111 (Q15111 whole entry, looked up): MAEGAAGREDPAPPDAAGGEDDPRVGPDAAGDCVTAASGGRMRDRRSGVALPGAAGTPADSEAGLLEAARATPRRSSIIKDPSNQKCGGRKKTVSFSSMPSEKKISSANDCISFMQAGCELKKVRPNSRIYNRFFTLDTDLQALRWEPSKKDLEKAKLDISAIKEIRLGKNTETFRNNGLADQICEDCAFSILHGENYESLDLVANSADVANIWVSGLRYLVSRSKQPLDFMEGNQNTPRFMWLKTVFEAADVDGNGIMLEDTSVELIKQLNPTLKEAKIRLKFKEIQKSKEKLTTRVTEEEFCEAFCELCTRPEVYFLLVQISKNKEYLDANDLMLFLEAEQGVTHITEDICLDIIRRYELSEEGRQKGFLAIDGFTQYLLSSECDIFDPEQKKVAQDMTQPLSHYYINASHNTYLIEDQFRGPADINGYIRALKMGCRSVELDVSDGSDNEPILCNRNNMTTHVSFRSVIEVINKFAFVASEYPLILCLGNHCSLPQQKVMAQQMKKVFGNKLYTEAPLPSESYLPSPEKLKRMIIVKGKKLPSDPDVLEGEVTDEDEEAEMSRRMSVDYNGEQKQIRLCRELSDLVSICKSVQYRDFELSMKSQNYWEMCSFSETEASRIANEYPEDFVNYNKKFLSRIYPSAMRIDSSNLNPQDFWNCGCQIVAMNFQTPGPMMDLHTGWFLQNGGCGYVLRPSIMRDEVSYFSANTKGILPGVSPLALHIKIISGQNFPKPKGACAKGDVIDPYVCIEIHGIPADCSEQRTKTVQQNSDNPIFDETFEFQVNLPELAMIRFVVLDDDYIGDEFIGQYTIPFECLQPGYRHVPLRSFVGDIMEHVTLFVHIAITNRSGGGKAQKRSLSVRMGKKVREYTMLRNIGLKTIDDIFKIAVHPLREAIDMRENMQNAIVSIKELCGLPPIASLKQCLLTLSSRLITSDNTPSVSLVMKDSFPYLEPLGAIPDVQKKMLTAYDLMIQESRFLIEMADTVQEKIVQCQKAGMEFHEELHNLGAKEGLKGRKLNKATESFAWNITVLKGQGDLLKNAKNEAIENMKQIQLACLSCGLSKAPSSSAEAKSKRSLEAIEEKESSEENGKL
Chain of UniProt O60678 (O60678 whole entry, looked up): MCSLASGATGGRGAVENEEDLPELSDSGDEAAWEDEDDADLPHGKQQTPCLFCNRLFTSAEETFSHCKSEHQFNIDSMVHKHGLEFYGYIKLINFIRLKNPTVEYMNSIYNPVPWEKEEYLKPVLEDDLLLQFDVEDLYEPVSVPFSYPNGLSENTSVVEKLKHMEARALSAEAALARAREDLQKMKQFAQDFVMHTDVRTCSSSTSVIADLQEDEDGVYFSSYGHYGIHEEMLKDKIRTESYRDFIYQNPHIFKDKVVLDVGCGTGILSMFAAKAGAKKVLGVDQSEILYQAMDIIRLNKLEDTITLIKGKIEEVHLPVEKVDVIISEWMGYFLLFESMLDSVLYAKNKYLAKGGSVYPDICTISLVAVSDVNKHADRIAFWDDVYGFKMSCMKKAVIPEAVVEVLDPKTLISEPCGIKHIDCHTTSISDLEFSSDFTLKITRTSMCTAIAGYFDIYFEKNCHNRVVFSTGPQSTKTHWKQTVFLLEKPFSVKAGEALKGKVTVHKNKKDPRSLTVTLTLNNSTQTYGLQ
Chain of UniProt P43686 (P43686 whole entry, looked up): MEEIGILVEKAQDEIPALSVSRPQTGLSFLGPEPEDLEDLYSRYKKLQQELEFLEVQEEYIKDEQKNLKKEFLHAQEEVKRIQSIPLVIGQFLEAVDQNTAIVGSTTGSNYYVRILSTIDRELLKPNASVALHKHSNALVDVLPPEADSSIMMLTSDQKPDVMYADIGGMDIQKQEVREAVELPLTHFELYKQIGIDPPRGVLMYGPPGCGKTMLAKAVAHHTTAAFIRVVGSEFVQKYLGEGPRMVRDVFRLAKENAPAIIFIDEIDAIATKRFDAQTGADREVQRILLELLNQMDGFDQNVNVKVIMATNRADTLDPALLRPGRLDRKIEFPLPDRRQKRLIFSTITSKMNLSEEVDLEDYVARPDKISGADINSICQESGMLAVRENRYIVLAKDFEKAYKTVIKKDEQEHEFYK
Chain of UniProt Q02156 (Q02156 whole entry, looked up): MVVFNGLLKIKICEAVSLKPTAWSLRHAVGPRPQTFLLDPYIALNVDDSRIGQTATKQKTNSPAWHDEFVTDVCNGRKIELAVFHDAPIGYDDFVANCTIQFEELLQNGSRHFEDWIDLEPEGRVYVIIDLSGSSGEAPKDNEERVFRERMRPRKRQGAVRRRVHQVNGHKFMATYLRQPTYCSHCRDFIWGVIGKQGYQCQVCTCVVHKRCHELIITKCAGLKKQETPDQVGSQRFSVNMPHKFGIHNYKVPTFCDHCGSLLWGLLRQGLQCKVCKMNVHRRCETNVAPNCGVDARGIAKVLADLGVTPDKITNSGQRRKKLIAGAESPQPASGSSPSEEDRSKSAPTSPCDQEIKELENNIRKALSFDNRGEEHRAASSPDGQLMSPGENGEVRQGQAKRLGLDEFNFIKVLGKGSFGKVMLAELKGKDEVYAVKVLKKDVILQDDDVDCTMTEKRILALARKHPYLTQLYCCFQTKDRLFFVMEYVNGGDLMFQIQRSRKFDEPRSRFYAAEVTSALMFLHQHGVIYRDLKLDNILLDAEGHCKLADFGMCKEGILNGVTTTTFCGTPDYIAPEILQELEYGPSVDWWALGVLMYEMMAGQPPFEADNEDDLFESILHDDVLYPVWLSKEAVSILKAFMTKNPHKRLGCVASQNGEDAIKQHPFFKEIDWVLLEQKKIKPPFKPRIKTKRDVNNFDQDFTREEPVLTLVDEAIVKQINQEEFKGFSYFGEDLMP
Chain of UniProt O43242 (O43242 whole entry, looked up): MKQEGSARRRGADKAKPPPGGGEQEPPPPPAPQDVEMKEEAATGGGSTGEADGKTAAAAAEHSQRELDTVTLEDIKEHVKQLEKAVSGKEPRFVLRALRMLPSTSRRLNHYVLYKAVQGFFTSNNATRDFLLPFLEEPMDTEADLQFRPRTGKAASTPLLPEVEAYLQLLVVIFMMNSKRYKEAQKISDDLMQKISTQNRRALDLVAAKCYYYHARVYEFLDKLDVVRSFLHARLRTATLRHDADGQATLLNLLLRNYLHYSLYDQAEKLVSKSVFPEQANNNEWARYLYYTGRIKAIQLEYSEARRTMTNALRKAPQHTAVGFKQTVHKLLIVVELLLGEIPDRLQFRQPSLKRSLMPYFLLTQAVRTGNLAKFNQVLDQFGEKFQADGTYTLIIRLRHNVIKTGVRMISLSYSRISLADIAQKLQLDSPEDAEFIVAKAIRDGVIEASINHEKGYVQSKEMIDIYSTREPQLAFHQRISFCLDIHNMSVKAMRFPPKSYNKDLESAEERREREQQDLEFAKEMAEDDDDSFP
Chain of UniProt P28072 (P28072 whole entry, looked up): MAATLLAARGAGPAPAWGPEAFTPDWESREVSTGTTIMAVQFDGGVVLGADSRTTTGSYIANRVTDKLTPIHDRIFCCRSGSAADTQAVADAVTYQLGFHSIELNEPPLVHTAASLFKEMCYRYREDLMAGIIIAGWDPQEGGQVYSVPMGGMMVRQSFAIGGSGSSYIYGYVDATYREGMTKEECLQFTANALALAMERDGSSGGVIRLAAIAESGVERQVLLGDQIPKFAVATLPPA

Target | log2 fold change [1] | log2 fold change [2] | log2 fold change [3] | log2 fold change [4] | log2 fold change [5] | log2 fold change [6] | log2 fold change [7] | log2 fold change [8] | log2 fold change [9] | log2 fold change [10]
PSMC4 (UniProt P43686) | -0.05 | -0.092 | -0.052 | -0.004 | -0.023 | -0.032 | -0.011 | 0.006 | 0.04 | -0.041
PLCL1 (UniProt Q15111) | 0.136 | -0.122 | 0.117 | 0.095 | -0.042 | 0.007 | 0.098 | 0.051 | 0 | -0.376
PLBD2 (UniProt Q8NHP8) | -0.022 | -0.048 | 0.026 | 0.01 | 0.009 | 0.037 | 0.01 | -0.02 | -0.018 | 0.018
PSMD3 (UniProt O43242) | -0.074 | -0.05 | -0.072 | 0.002 | -0.022 | -0.028 | 0.008 | 0.033 | -0.012 | -0.066
PURA (UniProt Q00577) | -0.244 | -0.208 | -0.319 | 0.101 | -0.156 | 0.013 | -0.137 | -0.051 | 0.179 | -0.102
POLD1 (UniProt P28340) | 0.063 | 0.039 | -0.009 | -0.016 | 0.023 | -0.024 | 0.05 | -0.058 | -0.02 | -0.022
PRKCQ (UniProt Q04759) | 0.036 | 0.047 | 0.024 | 0.03 | 0.093 | 0.012 | 0.012 | -0.008 | -0.007 | -0.061
POLR2C (UniProt P19387) | 0.05 | 0.037 | -0.006 | -0.051 | -0.038 | -0.053 | 0.172 | 0.001 | 0.117 | 0
PPM1G (UniProt O15355) | 0.117 | 0.118 | 0.009 | -0.017 | 0.024 | 0.035 | -0.052 | -0.022 | -0.011 | -0.065
PRKCE (UniProt Q02156) | -0.076 | 0.107 | 0.111 | 0.057 | 0.06 | 0.057 |  | 0.004 | -0.019 | -0.095
PRMT3 (UniProt O60678) | -0.056 | 0.147 | 0.03 | 0.027 | 0.066 | 0.011 | 0.028 | -0.003 | -0.01 | -0.089
PRPF3 (UniProt O43395) | 0.06 | 0.144 | 0.069 | -0.02 | 0.015 | 0.019 | 0.057 | 0 | -0.07 | 0.053
PMVK (UniProt Q15126) | 0.001 | -0.518 | 0.006 | 0.042 | 0.052 | -0.045 |  | -0.115 | -0.006 | 0.15
PRKAR2A (UniProt P13861) | -0.002 | 0.013 | -0.024 | 0.062 | 0.082 | -0.005 | -0.021 | -0.004 | -0.177 | -0.486 (active)
PECAM1 (UniProt P16284) | -0.039 | 0.072 | -0.055 | 0.057 | 0.054 | -0.024 | -0.05 | -0.133 | 0.057 | 0.021
PTDSS1 (UniProt P48651) | -0.076 | -0.12 | -0.099 | 0.045 | -0.031 | -0.114 | 0.03 | 0.041 | 0.016 | -0.058
PCBP2 (UniProt F8VRH0) | -0.011 | 0.07 | 0.016 | -0.099 | -0.26 | -0.153 |  | -0.04 | -0.13 | 0.113
PRKAR1B (UniProt P31321) | -0.027 | -0.056 | -0.036 | 0.013 | 0.205 | 0.282 | -0.006 | 0.102 | 0.086 | -0.077
PSMB6 (UniProt P28072) | -0.067 | -0.079 | -0.024 | -0.001 | -0.068 | -0.006 | -0.046 | -0.012 | 0.011 | 0.042
PARP16 isoform 3 (UniProt Q8N5Y8) | 0.025 | 0.049 | -0.055 | -0.018 | -0.029 | 0.102 |  | -0.013 | -0.026 | 0.067
PDE6D (UniProt O43924) | -0.094 | 0.055 | -0.082 | -0.102 | 0.078 | 0.004 |  | 0.115 | 0.417 | 0.028
PRUNE1 (UniProt Q86TP1) | 0.002 | 0.063 | 0.062 | 0.03 | -0.034 | -0.016 | 0.051 | 0.045 | -0.079 | -0.005
PLK1 (UniProt P53350) | -0.027 | 0.035 | 0.006 | 0.079 | -0.041 | -0.017 | -0.018 | 0.058 | -0.003 | -0.039
PHLDB1 isoform 2 (UniProt Q86UU1) | -0.02 | 0.03 | 0.099 | 0.027 | 0.165 | -0.093 | 0.008 | -0.125 | -0.048 | 0.025
POLR2I (UniProt P36954) | -0.058 | -0.107 | 0.108 | 0.068 | -0.073 | -0.117 | 0.079 | -0.043 | -0.092 | 0
